The panel holds about 83,000 compounds, 20% with a hit somewhere; the sample as a whole holds those more often.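 Growth was measured after 48 h exposure to one concentration of compound in 96-well plates. Values under 10 count as active.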 Values without a mark were called inactive. Activity calls are given as the source filed them.
Test system: SF-268 CNS
Assay: NCI-60 one-dose screen, 48 h (100 = growth as untreated, 0 = no growth, -100 = all killed)
Settings: 10 µM unless noted

SMILES	growth
Cc1ccc2c(n1)C(=O)C(Cl)=C(Nc1cccc(C(C)C)c1)C2=O	80.9%
Cn1cc(-c2cc(N)n3nc(-c4cn(C)c5ccc(F)cc45)cc3n2)c2cc(F)ccc21	19.6%
Cn1c(SCC(=O)c2cccs2)nc2ccccc2c1=O	92.7%
CCCC(=O)NC(c1ccc(N(CC)CC)cc1)c1cc(C)c2cccnc2c1O (centres undefined)	27.6%
COC(=O)C1CCCN(S(=O)(=O)/N=C2\NC(=O)NC2=C(Cl)Cl)C1 (centres undefined)	106%
O=C(N/N=C/c1ccc([N+](=O)[O-])s1)c1[nH]c2ccc(Br)cc2c1-c1ccccc1	36.4%
C=C1CC[C@H]2[C@@](C)(CCC3OC(c4ccc(OCc5cn(C6CC(OC(C)=O)C(OC(C)=O)C(COC(C)=O)O6)nn5)cc4)OC[C@]32C)[C@@H]1/C=C/C1=CCOC1=O (some centres undefined)	90.3%
COc1ccc([C@@H]2c3[nH]c4ccccc4c3CC3C(=O)N(C4CCN(Cc5c(F)cccc5F)CC4)CC(=O)N32)c(OC)c1 (some centres undefined)	55% [5.26 µM]
O=C(N/N=C/c1ccc(Br)s1)c1[nH]c2ccc(Br)cc2c1-c1ccccc1	37.2%
O=C1c2c(c3c4cccnc4[nH]c3c3ccc4ccccc4c23)C(=O)N1CCO	78.4%
Nc1c(C(=O)Nc2ccc(C(F)(F)F)cc2)sc2nc(-c3cnccn3)cc(-c3cccs3)c12	78.6%
CSc1ccc2c(c1)N(C(=O)/C(C#N)=C/c1c[nH]c3ccccc13)c1ccccc1S2	55.8%
Cc1cc(C(=O)Nc2sc3c(c2C(N)=O)CCC(=O)C3)ccc1OCCN1CCCCC1	99.4%
CN(C)c1ccc(/C=c2\sc3nc4ccccc4n3c2=O)cc1	109%
CN(C)c1ccc(/C=C2\Cc3c(F)ccc(Br)c3C2=O)cc1	101%
CN1CCN(Cc2ccc(NC(=O)c3cncc(C#Cc4cnc5ccc(N6CCSCC6)nn45)c3)cc2C(F)(F)F)CC1	-52.9% (active)
COc1cc(/C=C/C(=O)c2ccc(C)cc2)ccc1Oc1nc(NCCO)nc(N2CCOCC2)n1	66.1%
O=C(CSc1nnc(-c2ccc3nc(-c4ccc(Cl)cc4)[nH]c3c2)o1)Nc1ccc(C(=O)/C=C/c2ccc(Cl)cc2)cc1	99.9%
C#Cc1nc(C2=C(C)C(=N\O)/C(=N/O)C2)cs1	86.1%
CCOc1ccc2nc(NC(=O)c3ccc(C(F)(F)F)cc3)sc2c1	106%

SMILES	growth
CC(O)C(NC(=O)C1CCCN1C(=O)CNC(=O)C1CC(=O)NCC(=O)NC(Cc2c[nH]c3ccccc23)C(=O)NC(Cc2ccc(O)cc2)C(=O)NCC(=O)NC(CO)C(=O)NC(CCC(N)=O)C(=O)NC(Cc2c[nH]c3ccccc23)C(=O)N1)C(=O)NCC(=O)NC(CCC(N)=O)C(=O)NC(CCCNC(=N)N)C(=O)NC(CC(=O)O)C(=O)O (centres undefined)	103%
CC1=C(C)C(=O)C(Nc2ccccc2)=C(Cl)C1=O	95.4%
CO/N=C1\CCc2c(sc(NC(=O)c3cccc(C(F)(F)F)c3)c2C(N)=O)C1	51.8%
COc1ccc(CNS(=O)(=O)/N=C2\NC(=O)NC2=C(Cl)Cl)cc1	59.6%
NS(=O)(=O)c1cccc(Nc2nc(SCC(=O)c3ccc([N+](=O)[O-])cc3)nc3ccccc23)c1	54.5%
Cn1ccnc1C(=O)/C=C/c1ccc(NC(=O)Nc2ccccc2)cc1	3.22% (active)
CCOC(=O)c1sc(N)c(C(=O)OCC)c1C	42.7%
CN(C)S(=O)(=O)c1oc(-c2ccccc2)nc1C#N	116%
O=C1Nc2cc(Cl)ccc2/C1=C\c1ccc(OCc2ccc(Br)cc2F)cc1	-11.9% (active)
COc1cc(/C=C/C(=O)c2cc(OC)c(OC)c(OC)c2)ccc1OCc1ccccc1	43.3%
NC(=O)c1cc(-c2ccc3ncnc(N4CCc5cc(F)c(Cl)cc54)c3c2)cnc1N	27.6%
COc1ccc(NC2=C(Cl)C(=O)C(C)=C(C)C2=O)cc1OC	93.5%
Cn1ccnc1C(=O)/C=C/c1ccc(NC(=O)Nc2ccc(F)cc2)cc1	55.6%
O=C(CCN1C(=O)/C(=C/c2ccccc2)SC1=S)N1CCOCC1	97.7%
Cc1ccc(CNS(=O)(=O)/N=C2\NC(=O)NC2=C(Cl)Cl)cc1	61.8%
N#Cc1c(-c2ccc(Cl)cc2)nc(SCc2ccc(F)cc2)nc1N1CCNCC1	73.3%
Clc1ccc(-c2cn3cc(Cc4ccc(Cl)c(Cl)c4)sc3n2)cc1	86.2%
COc1ccc(/C=N/NC(=O)c2[nH]c3ccc(Br)cc3c2-c2ccccc2)o1	38.6%
O=C(Nc1nc2ccc(O)cc2s1)c1cccc(C(F)(F)F)c1	59.4%

— PubChem BioAssay (NCI)
